Test results taken from ChEMBL document CHEMBL1961873, “Compounds: GSK PKIS; Assays: Nanosyn kinase panel” (2012).

Assays:
[1] = biological target: High affinity nerve growth factor receptor (Homo sapiens) (UniProt P04629); details: at 1 µM;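 note: each value is the mean percent inhibition of TRKA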
[2] = biological target: BDNF/NT-3 growth factors receptor (Homo sapiens) (UniProt Q16620); details: at 0.1 µM
[3] = biological target: BDNF/NT-3 growth factors receptor (Homo sapiens) (UniProt Q16620); details: at 1 µM
[4] = biological target: NT-3 growth factor receptor (Homo sapiens) (UniProt Q16288); details: at 0.1 µM
[5] = biological target: NT-3 growth factor receptor (Homo sapiens) (UniProt Q16288); details: at 1 µM
[6] = biological target: T1, Tyrosine-protein kinase TXK (Homo sapiens) (UniProt P42681); details: at 0.1 µM
T1 sequence (whole entry): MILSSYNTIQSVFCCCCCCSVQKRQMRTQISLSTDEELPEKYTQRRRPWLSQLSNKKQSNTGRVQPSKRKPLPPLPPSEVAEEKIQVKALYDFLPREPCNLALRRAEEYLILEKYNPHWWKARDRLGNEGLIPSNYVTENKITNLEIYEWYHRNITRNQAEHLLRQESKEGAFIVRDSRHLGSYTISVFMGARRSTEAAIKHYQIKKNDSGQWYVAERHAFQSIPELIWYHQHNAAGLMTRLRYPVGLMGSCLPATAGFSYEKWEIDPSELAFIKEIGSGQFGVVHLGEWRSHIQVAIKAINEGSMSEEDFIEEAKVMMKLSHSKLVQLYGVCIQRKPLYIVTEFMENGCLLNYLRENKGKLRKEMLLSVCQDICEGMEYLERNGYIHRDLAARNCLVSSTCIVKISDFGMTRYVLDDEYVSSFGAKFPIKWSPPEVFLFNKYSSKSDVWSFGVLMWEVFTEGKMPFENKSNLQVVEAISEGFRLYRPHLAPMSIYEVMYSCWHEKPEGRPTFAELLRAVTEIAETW

[7] = biological target: T1, Tyrosine-protein kinase TXK (Homo sapiens); details: at 1 µM
[8] = biological target: Non-receptor tyrosine-protein kinase TYK2 (Homo sapiens) (UniProt P29597); details: at 0.1 µM;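 note: each value is a mean of the inhibition readings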
Non-receptor tyrosine-protein kinase TYK2 (Homo sapiens), sequence (P29597 whole entry): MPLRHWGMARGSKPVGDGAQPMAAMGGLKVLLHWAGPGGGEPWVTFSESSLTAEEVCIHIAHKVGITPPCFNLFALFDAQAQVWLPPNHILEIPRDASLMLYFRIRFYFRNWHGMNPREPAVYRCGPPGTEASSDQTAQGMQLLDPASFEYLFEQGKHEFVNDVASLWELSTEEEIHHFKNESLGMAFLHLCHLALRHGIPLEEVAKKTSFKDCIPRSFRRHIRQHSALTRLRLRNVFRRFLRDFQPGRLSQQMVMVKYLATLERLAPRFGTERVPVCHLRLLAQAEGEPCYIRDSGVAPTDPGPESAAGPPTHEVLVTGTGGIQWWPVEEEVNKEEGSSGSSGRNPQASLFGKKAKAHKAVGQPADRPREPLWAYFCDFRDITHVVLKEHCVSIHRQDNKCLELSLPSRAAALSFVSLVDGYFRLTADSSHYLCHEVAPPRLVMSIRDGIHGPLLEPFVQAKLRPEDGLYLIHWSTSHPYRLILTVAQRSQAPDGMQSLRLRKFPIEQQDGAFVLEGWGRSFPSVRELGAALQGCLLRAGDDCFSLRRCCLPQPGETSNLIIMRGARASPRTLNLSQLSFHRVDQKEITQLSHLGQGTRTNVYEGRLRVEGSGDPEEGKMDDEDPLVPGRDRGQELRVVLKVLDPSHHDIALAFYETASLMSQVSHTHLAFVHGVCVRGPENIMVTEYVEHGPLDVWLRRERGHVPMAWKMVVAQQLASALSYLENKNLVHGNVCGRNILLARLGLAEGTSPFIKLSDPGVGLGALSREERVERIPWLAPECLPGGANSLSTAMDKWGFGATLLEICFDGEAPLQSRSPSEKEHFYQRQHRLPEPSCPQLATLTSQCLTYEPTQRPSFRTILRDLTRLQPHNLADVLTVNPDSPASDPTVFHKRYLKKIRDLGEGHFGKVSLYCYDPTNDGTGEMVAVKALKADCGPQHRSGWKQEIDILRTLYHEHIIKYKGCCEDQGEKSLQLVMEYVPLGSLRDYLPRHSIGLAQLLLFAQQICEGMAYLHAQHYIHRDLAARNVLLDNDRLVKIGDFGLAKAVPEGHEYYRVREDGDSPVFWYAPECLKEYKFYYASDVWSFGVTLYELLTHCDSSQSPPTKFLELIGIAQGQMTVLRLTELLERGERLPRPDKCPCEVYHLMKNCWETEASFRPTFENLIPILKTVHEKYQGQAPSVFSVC

[9] = biological target: T2, Dual specificity protein kinase TTK (Homo sapiens) (UniProt P33981); details: at 1 µM;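 note: reported figures are mean TTK inhibition at 1 µM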
T2 sequence (whole entry): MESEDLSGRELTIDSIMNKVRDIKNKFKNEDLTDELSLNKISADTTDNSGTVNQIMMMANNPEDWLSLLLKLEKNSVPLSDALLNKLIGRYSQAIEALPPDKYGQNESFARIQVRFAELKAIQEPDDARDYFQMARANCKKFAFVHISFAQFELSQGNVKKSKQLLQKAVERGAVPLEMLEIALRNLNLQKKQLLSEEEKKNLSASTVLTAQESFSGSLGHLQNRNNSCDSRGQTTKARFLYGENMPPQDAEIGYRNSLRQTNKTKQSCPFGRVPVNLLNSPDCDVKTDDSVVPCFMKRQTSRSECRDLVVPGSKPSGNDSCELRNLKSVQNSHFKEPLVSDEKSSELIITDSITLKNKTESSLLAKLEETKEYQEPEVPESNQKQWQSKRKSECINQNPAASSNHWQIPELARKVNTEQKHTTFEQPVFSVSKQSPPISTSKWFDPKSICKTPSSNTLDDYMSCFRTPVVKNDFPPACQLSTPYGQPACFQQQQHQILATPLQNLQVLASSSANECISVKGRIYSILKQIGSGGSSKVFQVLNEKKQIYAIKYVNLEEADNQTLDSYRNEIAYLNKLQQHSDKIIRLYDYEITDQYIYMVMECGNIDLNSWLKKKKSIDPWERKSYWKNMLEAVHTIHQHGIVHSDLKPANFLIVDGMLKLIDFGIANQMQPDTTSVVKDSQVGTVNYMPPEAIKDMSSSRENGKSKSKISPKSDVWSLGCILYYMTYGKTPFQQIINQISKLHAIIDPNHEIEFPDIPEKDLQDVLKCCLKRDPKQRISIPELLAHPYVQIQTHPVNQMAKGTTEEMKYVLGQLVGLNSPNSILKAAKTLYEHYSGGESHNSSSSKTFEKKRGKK

[10] = biological target: T3, Aurora kinase A (Homo sapiens) (UniProt O14965); details: at 0.1 µM
T3 sequence (whole entry): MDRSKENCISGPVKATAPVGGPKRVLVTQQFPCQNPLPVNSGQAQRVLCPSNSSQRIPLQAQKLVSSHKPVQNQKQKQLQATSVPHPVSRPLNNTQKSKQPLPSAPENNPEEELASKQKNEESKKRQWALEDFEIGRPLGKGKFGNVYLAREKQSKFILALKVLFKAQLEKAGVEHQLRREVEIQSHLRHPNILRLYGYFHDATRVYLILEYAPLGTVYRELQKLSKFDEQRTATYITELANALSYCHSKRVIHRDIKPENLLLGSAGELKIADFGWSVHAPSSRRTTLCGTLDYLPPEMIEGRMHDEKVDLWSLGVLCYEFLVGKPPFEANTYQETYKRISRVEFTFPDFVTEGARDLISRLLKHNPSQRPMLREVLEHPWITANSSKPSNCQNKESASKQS

[11] = biological target: T3, Aurora kinase A (Homo sapiens); details: at 1 µM
[12] = biological target: Aurora kinase B (Homo sapiens) (UniProt Q96GD4); details: at 0.1 µM
Aurora kinase B (Homo sapiens), sequence (Q96GD4 whole entry): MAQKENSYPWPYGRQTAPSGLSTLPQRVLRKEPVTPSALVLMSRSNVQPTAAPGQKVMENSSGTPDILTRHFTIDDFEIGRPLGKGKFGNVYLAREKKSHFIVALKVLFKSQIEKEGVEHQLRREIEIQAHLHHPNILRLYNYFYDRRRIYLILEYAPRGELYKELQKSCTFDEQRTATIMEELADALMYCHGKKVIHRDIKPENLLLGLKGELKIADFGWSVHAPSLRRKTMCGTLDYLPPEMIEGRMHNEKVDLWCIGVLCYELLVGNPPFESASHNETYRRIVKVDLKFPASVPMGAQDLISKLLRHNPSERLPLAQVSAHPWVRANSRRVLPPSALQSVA

[13] = biological target: Aurora kinase B (Homo sapiens) (UniProt Q96GD4); details: at 1 µM
[14] = biological target: T4, Aurora kinase C (Homo sapiens) (UniProt Q9UQB9); details: at 0.1 µM
T4 sequence (whole entry): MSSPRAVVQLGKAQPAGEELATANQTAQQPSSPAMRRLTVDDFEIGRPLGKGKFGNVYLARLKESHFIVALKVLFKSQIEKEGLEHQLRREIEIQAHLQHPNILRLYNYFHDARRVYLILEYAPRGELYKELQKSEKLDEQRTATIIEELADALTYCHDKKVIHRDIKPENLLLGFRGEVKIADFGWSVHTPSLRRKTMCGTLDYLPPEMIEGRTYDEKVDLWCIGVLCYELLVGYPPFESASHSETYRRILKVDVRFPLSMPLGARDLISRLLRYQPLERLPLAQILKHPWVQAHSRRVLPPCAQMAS

[15] = biological target: T4, Aurora kinase C (Homo sapiens); details: at 1 µM
[16] = biological target: Serine/threonine-protein kinase 10 (Homo sapiens) (UniProt O94804); details: at 0.1 µM
Serine/threonine-protein kinase 10 (Homo sapiens), sequence (O94804 whole entry, looked up): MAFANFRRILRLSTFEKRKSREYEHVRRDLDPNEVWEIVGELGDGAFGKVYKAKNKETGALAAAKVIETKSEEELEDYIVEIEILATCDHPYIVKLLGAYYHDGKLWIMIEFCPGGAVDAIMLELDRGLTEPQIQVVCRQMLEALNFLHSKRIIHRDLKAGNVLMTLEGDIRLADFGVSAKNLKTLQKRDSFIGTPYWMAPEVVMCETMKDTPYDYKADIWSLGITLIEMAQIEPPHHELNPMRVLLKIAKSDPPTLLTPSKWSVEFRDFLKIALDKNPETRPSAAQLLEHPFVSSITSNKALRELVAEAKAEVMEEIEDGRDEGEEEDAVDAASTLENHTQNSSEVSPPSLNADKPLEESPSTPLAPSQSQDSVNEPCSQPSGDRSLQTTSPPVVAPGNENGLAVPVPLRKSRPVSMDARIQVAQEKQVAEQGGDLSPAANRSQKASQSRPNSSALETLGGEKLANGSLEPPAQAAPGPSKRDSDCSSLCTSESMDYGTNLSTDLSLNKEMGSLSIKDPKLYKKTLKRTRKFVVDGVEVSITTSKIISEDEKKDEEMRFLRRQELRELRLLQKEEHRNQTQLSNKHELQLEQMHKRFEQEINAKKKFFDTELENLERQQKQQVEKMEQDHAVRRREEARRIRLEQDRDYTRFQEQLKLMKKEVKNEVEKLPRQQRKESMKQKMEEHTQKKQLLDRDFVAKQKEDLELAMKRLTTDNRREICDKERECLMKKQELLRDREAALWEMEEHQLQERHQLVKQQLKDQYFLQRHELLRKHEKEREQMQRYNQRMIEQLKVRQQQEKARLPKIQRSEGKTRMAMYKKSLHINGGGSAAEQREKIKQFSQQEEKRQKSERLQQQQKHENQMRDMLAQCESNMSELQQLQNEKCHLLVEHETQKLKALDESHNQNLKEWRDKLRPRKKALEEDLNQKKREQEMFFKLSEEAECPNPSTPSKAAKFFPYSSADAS

[17] = biological target: Serine/threonine-protein kinase 10 (Homo sapiens) (UniProt O94804); details: at 1 µM
[18] = biological target: T5, Mitogen-activated protein kinase kinase kinase kinase 2 (Homo sapiens) (UniProt Q12851); details: at 0.1 µM
T5 sequence (whole entry): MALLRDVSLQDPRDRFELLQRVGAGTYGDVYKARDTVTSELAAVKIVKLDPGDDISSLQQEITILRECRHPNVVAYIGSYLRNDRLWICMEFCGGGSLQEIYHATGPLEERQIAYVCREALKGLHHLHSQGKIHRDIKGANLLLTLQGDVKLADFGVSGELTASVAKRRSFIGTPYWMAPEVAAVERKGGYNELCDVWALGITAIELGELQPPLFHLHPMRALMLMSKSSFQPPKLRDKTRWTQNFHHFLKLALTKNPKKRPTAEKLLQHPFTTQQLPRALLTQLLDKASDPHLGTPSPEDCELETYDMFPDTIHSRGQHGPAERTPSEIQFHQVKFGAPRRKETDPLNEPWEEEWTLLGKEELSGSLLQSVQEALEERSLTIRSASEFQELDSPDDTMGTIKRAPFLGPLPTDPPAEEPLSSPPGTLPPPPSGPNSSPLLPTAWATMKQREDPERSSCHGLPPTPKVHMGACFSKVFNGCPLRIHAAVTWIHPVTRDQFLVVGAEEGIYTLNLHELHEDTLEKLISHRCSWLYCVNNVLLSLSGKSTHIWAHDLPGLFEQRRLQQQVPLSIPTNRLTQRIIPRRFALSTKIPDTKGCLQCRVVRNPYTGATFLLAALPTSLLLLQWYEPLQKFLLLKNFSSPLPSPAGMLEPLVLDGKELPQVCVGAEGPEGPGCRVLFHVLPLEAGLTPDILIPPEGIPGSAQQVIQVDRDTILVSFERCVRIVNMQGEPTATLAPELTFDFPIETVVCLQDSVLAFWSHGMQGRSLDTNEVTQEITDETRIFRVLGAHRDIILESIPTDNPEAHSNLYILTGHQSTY

[19] = biological target: T5, Mitogen-activated protein kinase kinase kinase kinase 2 (Homo sapiens); details: at 1 µM
[20] = biological target: Mitogen-activated protein kinase kinase kinase kinase 4 (Homo sapiens) (UniProt O95819); details: at 0.1 µM
Mitogen-activated protein kinase kinase kinase kinase 4 (Homo sapiens), sequence (O95819 2-1239 limits assumed): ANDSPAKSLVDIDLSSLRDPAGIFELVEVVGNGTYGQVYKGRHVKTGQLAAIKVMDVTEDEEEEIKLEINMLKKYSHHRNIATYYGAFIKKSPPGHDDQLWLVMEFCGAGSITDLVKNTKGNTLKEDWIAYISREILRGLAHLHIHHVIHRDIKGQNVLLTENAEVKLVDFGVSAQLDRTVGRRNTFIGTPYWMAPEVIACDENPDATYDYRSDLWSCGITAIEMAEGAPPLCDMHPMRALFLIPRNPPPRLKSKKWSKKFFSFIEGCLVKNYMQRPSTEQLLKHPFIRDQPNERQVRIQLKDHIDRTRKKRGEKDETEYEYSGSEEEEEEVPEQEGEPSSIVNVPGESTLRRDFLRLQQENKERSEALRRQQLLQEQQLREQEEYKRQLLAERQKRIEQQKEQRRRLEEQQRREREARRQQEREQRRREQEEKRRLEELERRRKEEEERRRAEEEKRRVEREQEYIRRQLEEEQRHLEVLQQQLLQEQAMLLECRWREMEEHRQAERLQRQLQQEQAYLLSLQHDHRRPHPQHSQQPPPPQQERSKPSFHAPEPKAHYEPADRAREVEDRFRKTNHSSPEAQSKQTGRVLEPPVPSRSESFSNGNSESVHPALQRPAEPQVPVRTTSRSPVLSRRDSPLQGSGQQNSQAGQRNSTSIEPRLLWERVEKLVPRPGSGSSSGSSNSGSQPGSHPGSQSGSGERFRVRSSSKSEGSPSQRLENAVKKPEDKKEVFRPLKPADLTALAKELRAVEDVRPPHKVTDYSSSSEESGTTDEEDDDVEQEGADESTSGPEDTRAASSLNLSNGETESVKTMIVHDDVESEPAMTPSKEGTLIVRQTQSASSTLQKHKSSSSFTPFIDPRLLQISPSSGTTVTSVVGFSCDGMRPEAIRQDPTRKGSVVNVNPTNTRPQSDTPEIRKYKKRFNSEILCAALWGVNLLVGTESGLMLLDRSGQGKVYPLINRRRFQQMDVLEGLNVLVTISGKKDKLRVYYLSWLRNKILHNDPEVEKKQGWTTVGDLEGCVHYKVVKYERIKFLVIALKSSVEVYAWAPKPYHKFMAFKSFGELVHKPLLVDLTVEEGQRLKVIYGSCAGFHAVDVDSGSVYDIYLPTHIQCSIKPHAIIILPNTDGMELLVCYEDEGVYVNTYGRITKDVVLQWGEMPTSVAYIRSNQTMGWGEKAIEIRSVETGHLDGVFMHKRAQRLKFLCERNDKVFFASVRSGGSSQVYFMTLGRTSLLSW

BDNF/NT-3 growth factors receptor (Homo sapiens), sequence (Q16620 32-822 limits assumed): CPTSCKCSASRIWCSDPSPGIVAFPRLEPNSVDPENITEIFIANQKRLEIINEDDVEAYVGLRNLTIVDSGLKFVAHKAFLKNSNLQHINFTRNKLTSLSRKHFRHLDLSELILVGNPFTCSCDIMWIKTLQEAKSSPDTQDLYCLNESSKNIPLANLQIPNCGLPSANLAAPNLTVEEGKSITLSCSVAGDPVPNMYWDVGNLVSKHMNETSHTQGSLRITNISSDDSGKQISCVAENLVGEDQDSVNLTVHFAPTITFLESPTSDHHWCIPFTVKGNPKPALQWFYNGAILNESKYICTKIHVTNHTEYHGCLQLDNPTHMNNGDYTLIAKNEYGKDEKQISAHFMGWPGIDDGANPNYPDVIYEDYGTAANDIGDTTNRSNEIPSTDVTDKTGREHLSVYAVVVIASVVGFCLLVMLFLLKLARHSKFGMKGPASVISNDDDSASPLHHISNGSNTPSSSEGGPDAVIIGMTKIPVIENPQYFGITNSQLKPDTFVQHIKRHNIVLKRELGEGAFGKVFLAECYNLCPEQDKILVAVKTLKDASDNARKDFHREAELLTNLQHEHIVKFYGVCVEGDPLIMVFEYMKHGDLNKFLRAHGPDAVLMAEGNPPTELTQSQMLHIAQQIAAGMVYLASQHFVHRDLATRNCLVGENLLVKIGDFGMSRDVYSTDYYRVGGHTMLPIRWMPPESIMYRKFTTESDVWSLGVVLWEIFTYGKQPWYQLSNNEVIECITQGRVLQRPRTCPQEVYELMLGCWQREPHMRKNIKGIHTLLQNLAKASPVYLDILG

Row | Structure (SMILES) | inhibition [1] | inhibition [2] | inhibition [3] | inhibition [4] | inhibition [5] | inhibition [6] | inhibition [7] | inhibition [8] | inhibition [9] | inhibition [10] | inhibition [11] | inhibition [12] | inhibition [13] | inhibition [14] | inhibition [15] | inhibition [16] | inhibition [17] | inhibition [18] | inhibition [19] | inhibition [20]
1 | NS(=O)(=O)c1ccc(-c2cc3ccncc3cc2OCc2ccccc2)cc1 | 0.22% | 2.7% | 2.46% | 2.49% | 5.04% | 1.58% | 1.28% | -3.96% | 9.25% | 2.34% | 7.25% | 2.9% | 4.42% | -0.1% | -6.92% | 3.53% | 9.35% | -0.94% | 2.03% | 5.89%
2 | CS(=O)(=O)Nc1cccc(-c2ccc3c(NC(=O)C4CC4)n[nH]c3c2)c1 | 2.02% | 0.05% | 0.23% | -0.22% | 5.08% | -1.12% | 2.67% | 0.85% | 5.01% | 2.68% | 12.4% | 1.84% | 3.58% | 1.43% | 15.6% | 3.13% | 10.2% | 1.94% | 2.98% | 2.8%
3 | Cc1ccc2c(c1)/C(=N/Nc1ccc(S(N)(=O)=O)cc1)C(=O)N2 | 11.8% | 3.81% | 31.2% | 4.95% | 39.2% | 1.24% | 3.92% | 1.2% | 33.2% | 2.87% | 27.8% | 1.05% | 7.36% | 1.16% | 23.6% | 0.32% | 3.53% | 1.01% | 4.98% | 27.3%
4 | O=C1Nc2ccccc2/C1=C/Nc1ccc2[nH]c(=O)[nH]c2c1 | 53.9% | 26.2% | 72.7% | 26.2% | 74.2% | 6.68% | 7.08% | -6.64% | 38.8% | 6.9% | 52% | 10.8% | 44.7% | 9.06% | 81.9% | 8.73% | 17% | 1.3% | 15.2% | 25.3%
